Reference: PubChem BioAssay (NCI)
The panel holds about 83,000 compounds, 20% with a hit somewhere; the sample as a whole holds those more often.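 Interpretation: 100, growth as untreated; towards 0, rising growth inhibition; 0, no net growth; 0 to -100, cell death. Compounds scoring below 10 were considered active.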 The source made the active and inactive calls.

Tests used:
Assay in all cases: NCI-60 one-dose screen, 48 h (100 = growth as untreated, 0 = no growth, -100 = all killed)
Conditions in all cases: 10 µM unless noted
T-47D breast = system: T-47D breast
BT-549 breast = system: BT-549 breast
MDA-MB-435 melanoma = system: MDA-MB-435 melanoma
SW-620 colon = system: SW-620 colon
MCF7 breast = system: MCF7 breast
HCC-2998 colon = system: HCC-2998 colon
KM12 colon = system: KM12 colon
HCT-116 colon = system: HCT-116 colon

Measured: growth

C=CCn1c(C)nc2cc(Nc3nc(N4CCCC4)nc4nc[nH]c34)ccc21
active: BT-549 breast -33.6% | MDA-MB-435 melanoma 9.16%
inactive: T-47D breast 45% | SW-620 colon 40.8% | MCF7 breast 73.5% | HCC-2998 colon 76.4% | KM12 colon 13.1%

Fc1ccc(-c2ccnc3nc(-c4ccncc4)nn23)cc1
inactive: T-47D breast 90.1% | BT-549 breast 93.8% | MDA-MB-435 melanoma 107% | SW-620 colon 30.3% | MCF7 breast 86.1% | HCT-116 colon 95.1% | KM12 colon 99.8%

COc1ccc(C2C3=C(COC3=O)N(CCO)c3cc(OC)c(OC)cc32)cc1 (stereo unspecified)
inactive: T-47D breast 91.3% | BT-549 breast 100% | MDA-MB-435 melanoma 112% | SW-620 colon 101% | MCF7 breast 103% | HCT-116 colon 103% | KM12 colon 106%

CCc1ccc2c(c1)N(CCO)C1=C(C(=O)OC1)C2c1cccc(Cl)c1 (stereo unspecified)
inactive: T-47D breast 52.1% | BT-549 breast 42.1% | SW-620 colon 26% | MCF7 breast 24.5% | HCT-116 colon 15.3% | KM12 colon 13.4%
active: MDA-MB-435 melanoma -57.3%

COc1ccc(Nc2ncnc3c2sc2nc(C)cc(C)c23)cc1
inactive: T-47D breast 89.6% | BT-549 breast 104% | MDA-MB-435 melanoma 98.7% | SW-620 colon 108% | MCF7 breast 80.1% | HCT-116 colon 90.4% | KM12 colon 96.7%

CC1CCN(Cc2ccc(NC(=O)c3cc4ccc5cccnc5c4[nH]3)cc2)CC1
active: MDA-MB-435 melanoma -67.6%
inactive: T-47D breast 38.4% | BT-549 breast 42.8% | SW-620 colon 28.1% | MCF7 breast 27.2% | HCT-116 colon 13.6% | HCC-2998 colon 17.5% | KM12 colon 15.1%

COc1ccc2c(c1)N(CCO)C1=C(C(=O)OC1)C2c1cccc(Br)c1 (stereo unspecified)
active: MDA-MB-435 melanoma -51% | HCT-116 colon 3.89% | KM12 colon -31.2%
inactive: T-47D breast 72% | BT-549 breast 15.9% | SW-620 colon 22.5% | MCF7 breast 16.1%

CCc1ccc2c(c1)N(CCO)C1=C(C(=O)OC1)C2c1cccc(Br)c1 (stereo unspecified)
active: MDA-MB-435 melanoma -62.5%
inactive: T-47D breast 47.5% | BT-549 breast 46.6% | SW-620 colon 26.8% | MCF7 breast 21.1% | HCT-116 colon 26.9% | KM12 colon 19.2%

Cc1nc2c(-c3cnc(N)nc3)nc(N3CCOCC3)nc2n1C(C)C
inactive: SW-620 colon 11.3% | HCT-116 colon 17.2%
active: T-47D breast -18% | BT-549 breast -3.32% | MDA-MB-435 melanoma 4.17% | MCF7 breast 9.9% | KM12 colon 5.78%

O=C1/C(=C\c2cccn2C(=O)c2ccccc2)c2ccccc2N1c1c(Cl)cccc1Cl
inactive: T-47D breast 65.6% | BT-549 breast 102% | MDA-MB-435 melanoma 33.8% | SW-620 colon 30% | MCF7 breast 29.8% | HCC-2998 colon 83.8% | KM12 colon 65.4%

CC(C)c1[nH]ncc1-c1nc2ccc3[nH]ncc3c2c2c1CCCC2
inactive: T-47D breast 46.8% | BT-549 breast 27.4% | MDA-MB-435 melanoma 53.8% | SW-620 colon 15.9% | MCF7 breast 20.4% | HCC-2998 colon 53.5% | KM12 colon 17.4%

CCCCCCCCCCCCCC(=S)NCCCC[C@H](NC(=O)OCc1ccccc1)C(=O)Nc1ccccc1
inactive: T-47D breast 43.5% | BT-549 breast 107% | MDA-MB-435 melanoma 51.4% | SW-620 colon 32.7% | MCF7 breast 42.4% | HCT-116 colon 25% | KM12 colon 25.9%

COC(=O)C1(C)COP(=O)(NC23CC4CC(CC(C4)C2)C3)OC1 (stereo unspecified)
inactive: T-47D breast 111% | BT-549 breast 99.7% | MDA-MB-435 melanoma 105% | SW-620 colon 100% | MCF7 breast 102% | HCT-116 colon 108% | KM12 colon 102%

CC(=O)c1ccc(-n2c(-c3cc(-c4ccsc4)n[nH]3)n[nH]c2=S)cc1
inactive: T-47D breast 103% | BT-549 breast 95.3% | MDA-MB-435 melanoma 106% | SW-620 colon 94% | MCF7 breast 90.4% | HCC-2998 colon 99% | KM12 colon 100%

CN1CCN(Cc2ccc(NC(=O)c3cncc(C#Cc4cnc5cccnn45)c3)cc2C(F)(F)F)CC1
inactive: T-47D breast 30.7%
active: BT-549 breast 6.96% | MDA-MB-435 melanoma 1.81% | SW-620 colon -3.38% | MCF7 breast 3.61% | HCT-116 colon 3.88% | HCC-2998 colon 9.55% | KM12 colon -12.3%

Cc1cc(C)c([O-])c(CN(C)CCN(C)Cc2cc(C)cc(C)c2[O-])c1.O=C([O-])c1cccc(C(=O)[O-])n1.[Ti+4]
inactive: T-47D breast 28.4% | MCF7 breast 17.1% | KM12 colon 11%
active: BT-549 breast -0.731% | MDA-MB-435 melanoma 6.53% | SW-620 colon -19.7% | HCC-2998 colon 5.25%

COc1ccc(-c2oc(=O)ccc2-c2cc(OC)c(OC)c(OC)c2)cc1F
active: MDA-MB-435 melanoma -2.61%
inactive: T-47D breast 104% | BT-549 breast 98.5% | SW-620 colon 46.4% | MCF7 breast 44% | HCC-2998 colon 65% | KM12 colon 41.6%
